13 molecules from PubChem BioAssay (NCATS) can be followed below.

“And” between values parts separate entries of the source, which are not always exact repeats. Identical values can stand only once. Inconclusive results are not listed. The source made the active and inactive calls. Unless noted, calls come from the whole dose curve; as a rule, active = well fitted curve in the direction sought with a large enough effect; inconclusive = small, poorly fitted or top-dose-only effect, or another doubt; inactive = no such curve, though single readings can be large; an effect the other way counts as inactive or inconclusive.

The target of experiment [1] is DNA dC->dU-editing enzyme APOBEC-3G (Homo sapiens) (UniProt Q9HC16). Put plainly: qHTS for inhibitors of Vif-A3G interactions: Validation (AID 588379). Note: 0% is about no effect. An outline of the steps:
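HeLa cells stably expressing Vif and A3G-eYFP, 700 cells/well, incubated overnight at 37 deg C, then exposed to compound overnight at 37 deg C. Inhibition of Vif-mediated degradation read as increased yellow fluorescence (Ex 488/Em 500-530) by laser-scanning cytometry.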
(In general: qHTS replaces the single test concentration by a dilution series.)

The target of experiment [2] is Voltage-gated inwardly rectifying potassium channel KCNH2 (Homo sapiens) (UniProt Q12809). Put plainly: qHTS Assay for Small Molecule Inhibitors of the Human hERG Channel Activity (AID 588834).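 Note: top concentration of the series differs between compounds; % is set by controls: 0 for no effect and ±100 for the full control effect; lower thallium flux fluorescence means stronger hERG block; nearly all actives have a fitted effect of over 50% in size.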 An outline of the steps:
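U2OS cells transduced with hERG via BacMam (MOI ~100), plated 2000/well, loaded with FluxOR thallium dye, compound ~10 min, then stimulation buffer; fluorescence decrease read kinetically; AC50 from Hill fits.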

Experiment [3] addresses Luciferin 4-monooxygenase (Photinus pyralis) (UniProt P08659). Nature of the experiment: Biochemical firefly luciferase enzyme assay for NPC (AID 624030). Note: nearly all actives have a fitted effect of over 70% in size. Note: potency is the fitted concentration of half-maximal effect. An outline of the steps:
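Purified P. pyralis luciferase at 10 nM in 50 mM Tris Acetate (final), luminescence read within 5 minutes of enzyme addition to compounds. Activity normalised to PTC124 versus DMSO; concentration-response curves classed by r2, magnitude and activity.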

The target of experiment [4] is Estrogen receptor (Homo sapiens) (UniProt P03372). Nature of the experiment: qHTS assay for small molecule antagonists of estrogen receptor alpha signaling (AID 588513; active = well fitted curve in the direction sought with a large enough effect in the signal ratio, with a control signal flat, not every such curve was filed as active; the % refers to the signal ratio; note: % is set by controls: 0 for no effect and ±100 for the full control effect). An outline of the steps:
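ER-alpha-UAS-bla GripTite HEK 293 cells in medium with 2% charcoal/dextran-treated FBS were preincubated 4 h at 37 C, dosed with compound (1:2 titration), stimulated with 0.5nM 17-beta-estradiol for 18 h, then read by CCF4 beta-lactamase fluorescence.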

The target in experiment [5] is Bile acid receptor (Homo sapiens) (UniProt Q96RI1). Nature of the experiment: qHTS assay for small molecule antagonists of farnesoid X receptor signaling (AID 588526; calls by dose curve; note: % is set by controls: 0 for no effect and ±100 for the full control effect). An outline of the steps:
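Antagonist mode: titrated compounds tested against chenodeoxycholic acid stimulation (normalized to 50 uM CDCA and DMSO) in GeneBLAzer HEK293T cells for 16 h. Beta-lactamase read by CCF4 fluorescence; IC50 from Hill fits.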

In experiment [6] the target is Glucocorticoid receptor (Homo sapiens) (UniProt P04150). Nature of the experiment: qHTS assay for small molecule antagonists of glucocorticoid receptor signaling (AID 588533; active = well fitted inhibition curve with a large enough effect in the signal ratio, with a control signal flat, not every such curve was filed as active; the % refers to the signal ratio;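 note: cells stimulated with 2 nM dexamethasone as agonist; % is set by controls: 0 for no effect and ±100 for the full control effect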). An outline of the steps: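 Antagonist-mode qHTS: compound titrations added to GRE-bla HeLa cells, then dexamethasone 2 nM final; 18 h, 37 C. CCF4 FRET fluorescence normalized to dexamethasone and DMSO; IC50 from Hill fit.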
Glucocorticoid receptor (Homo sapiens), sequence (P04150 whole entry, looked up): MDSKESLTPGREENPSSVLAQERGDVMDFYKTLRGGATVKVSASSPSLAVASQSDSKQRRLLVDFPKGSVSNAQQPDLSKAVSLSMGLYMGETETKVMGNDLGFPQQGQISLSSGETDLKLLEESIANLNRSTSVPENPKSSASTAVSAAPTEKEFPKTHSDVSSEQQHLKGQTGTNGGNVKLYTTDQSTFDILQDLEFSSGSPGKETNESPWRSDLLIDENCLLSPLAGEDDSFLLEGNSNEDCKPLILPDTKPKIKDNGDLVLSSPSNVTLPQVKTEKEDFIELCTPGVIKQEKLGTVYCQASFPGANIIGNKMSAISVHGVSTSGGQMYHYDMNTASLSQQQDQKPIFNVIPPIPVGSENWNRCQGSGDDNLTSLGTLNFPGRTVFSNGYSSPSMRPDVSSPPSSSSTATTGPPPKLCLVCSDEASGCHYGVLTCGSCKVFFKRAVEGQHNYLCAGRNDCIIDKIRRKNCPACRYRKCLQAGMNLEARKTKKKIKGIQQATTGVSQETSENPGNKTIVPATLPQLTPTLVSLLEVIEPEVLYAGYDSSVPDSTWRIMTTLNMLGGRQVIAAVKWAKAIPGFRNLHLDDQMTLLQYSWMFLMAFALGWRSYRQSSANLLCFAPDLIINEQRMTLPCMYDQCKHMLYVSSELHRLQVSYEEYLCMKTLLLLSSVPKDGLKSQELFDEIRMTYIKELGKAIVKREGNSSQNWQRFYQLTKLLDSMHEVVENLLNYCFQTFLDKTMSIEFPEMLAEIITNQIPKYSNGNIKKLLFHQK

Experiment [7] is described as follows: qHTS assay for small molecule antagonists of peroxisome proliferator-activated receptor delta signaling (AID 588535; active = well fitted inhibition curve with a large enough effect in the signal ratio, with a control signal flat, not every such curve was filed as active; the % refers to the signal ratio;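 for max response: cells co-treated with a PPAR-delta agonist as stimulator during compound exposure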). Particulars: HEK293T PPARd-UAS-bla, beta-lactamase FRET ratio, 18 h; 460 nm channel. An outline of the steps:
(§1)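 Antagonist-mode beta-lactamase reporter (GeneBLAzer PPAR-delta-UAS-bla) in HEK293T cells, 2% charcoal/dextran FBS, 4000 cells/well. Compound titrations, 18 h at 37 C; CCF4 ratio read, IC50 and efficacy from Hill fits.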

For experiment [8], the target named is Peroxisome proliferator-activated receptor delta (Homo sapiens) (UniProt Q03181). The description is as above. An outline of the steps:
as §1

Experiment [9] deals with Vitamin D3 receptor (Homo sapiens) (UniProt P11473). Put plainly: qHTS assay for small molecule agonists of vitamin D receptor signaling (AID 588543; calls by dose curve;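 note: 0% = DMSO basal and 100% = reference agonist control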). An outline of the steps:
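GeneBLAzer VDR-UAS-bla HEK293T cells in 2% charcoal-stripped FBS medium were dosed with compound titrations for 16 h at 37 °C; CCF4 β-lactamase readout (405 nm ex, 460/530 nm em). EC50 and efficacy from Hill fits, normalized to 50 nM calcitriol (100%) and DMSO (0%).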

Experiment [10] can be described thus: qHTS assay for small molecule agonists of retinoid X receptor alpha signaling (AID 588544). Particulars: HEK293T RXRa-UAS-bla, beta-lactamase reporter, 18 h; 530 nm emission.
Experiment [11] addresses Thyroid hormone receptor beta (Homo sapiens) (UniProt P10828). Nature of the experiment: qHTS assay for small molecule agonists of thyroid hormone receptor beta signaling (AID 588545; calls by dose curve;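 note: 0% = DMSO only and 100% = 10 nM T3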). An outline of the steps:
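TR-UAS-bla-GripTite HEK 293 cells in medium with 2% charcoal/dextran FBS, 0.1 mM NEAA and 1 mM sodium pyruvate were treated with titrated compounds for 18 hrs at 37 C. Beta-lactamase reporter was read with CCF4 dye (ex 405, em 460/530 nm); EC50 from Hill fits.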

The nature of experiment [12]: qHTS assay for small molecule antagonists of retinoid X receptor alpha signaling (AID 588546).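 Note: cells stimulated with 9-cis-retinoic acid as agonist; % is set by controls: 0 for no effect and ±100 for the full control effect.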 Particulars: HEK293T RXRa-UAS-bla, beta-lactamase ratio, antagonist mode; measured here: W530 green channel, cytotoxicity proxy. An outline of the steps: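 Beta-lactamase reporter inhibition, read as CCF4 fluorescence ratio (ex 405, em 460/530 nm) after 2 h at RT. HEK293T UAS-bla cells, 2500/well, were stimulated with 9-cis-RA at 500 or 100 nM final alongside test compound for 18 h at 37 C.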

For experiment [13], the target named is Thyroid hormone receptor beta (Homo sapiens) (UniProt P10828). Put plainly: qHTS assay for small molecule antagonists of thyroid hormone receptor beta signaling (AID 588547; active = well fitted inhibition curve with a large enough effect in the signal ratio, with a control signal flat, not every such curve was filed as active; the % refers to the signal ratio). Particulars: TR-UAS-bla HEK293, beta-lactamase ratio, antagonist mode, 18 h. An outline of the steps: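 TR-UAS-bla GripTite HEK293 cells in 2% charcoal/dextran FBS medium; compounds 0.59 nM to 92 uM with T3 at 0.4nM final, 18 h at 37 C. Beta-lactamase read by CCF4 fluorescence (460/530 nm); Hill fits gave IC50 and efficacy.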
Thyroid hormone receptor beta (Homo sapiens), sequence (P10828 whole entry, looked up): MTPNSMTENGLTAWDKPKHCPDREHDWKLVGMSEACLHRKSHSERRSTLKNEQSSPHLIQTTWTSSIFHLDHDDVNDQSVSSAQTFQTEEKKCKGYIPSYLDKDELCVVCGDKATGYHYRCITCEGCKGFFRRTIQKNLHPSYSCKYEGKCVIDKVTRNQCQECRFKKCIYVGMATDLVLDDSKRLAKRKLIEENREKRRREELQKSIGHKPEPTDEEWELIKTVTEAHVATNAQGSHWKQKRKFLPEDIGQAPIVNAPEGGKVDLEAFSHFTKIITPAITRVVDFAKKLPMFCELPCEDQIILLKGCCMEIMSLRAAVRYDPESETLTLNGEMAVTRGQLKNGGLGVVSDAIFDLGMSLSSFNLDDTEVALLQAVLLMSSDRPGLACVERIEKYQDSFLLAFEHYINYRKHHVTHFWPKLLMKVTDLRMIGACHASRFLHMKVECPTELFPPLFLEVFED

Experiment [14] in a line: S16 Schwann cell viability assay (CellTiter-Glo assay) (AID 624031).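 Note: series mostly up to about 58 µM; plate controls were DMSO-treated cells for no effect and cell-free wells for full effect; nearly all actives have a fitted effect of over 70% in size.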 An outline of the steps:
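Untransfected S16 rat Schwann cells; compound 24 h, 37 °C/5% CO2; CellTiter-Glo ATP luminescence. % activity vs no-cell wells and DMSO controls (0%); concentration-effect curves classed by r2, response magnitude, activity.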
For orientation: ATP-based viability assays read luminescence as a measure of living cells.

Experiment [15] deals with Glucocorticoid receptor (Homo sapiens) (UniProt P04150). Nature of the experiment: qHTS assay for small molecule agonists of glucocorticoid receptor signaling (AID 588532; active = well fitted curve in the direction sought with a large enough effect in the signal ratio, with a control signal flat; the % refers to the signal ratio;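 note: 100% = dexamethasone at 0.1 µM and 0% = DMSO only wells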). Particulars: HeLa MMTV-bla, beta-lactamase ratio, agonist, 18 h; stronger effect = higher value; percent of dexamethasone control, DMSO zero. An outline of the steps:
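Cells were plated and rested 3-5 h at 37 C, compounds were added in titration and incubated 18 h, then CCF4 substrate was loaded for 2 h at RT before reading blue/green fluorescence. EC50 came from Hill-equation fitting.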

In experiment [16] the target is Estrogen receptor (Homo sapiens) (UniProt P03372). Nature of the experiment: qHTS assay for small molecule agonists of estrogen receptor alpha signaling (AID 588514; calls by dose curve;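 note: 0% = vehicle only and 100% = reference agonist; nearly all actives have a fitted effect of over 70% in size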). An outline of the steps:
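ER-alpha-UAS-bla GripTite HEK293 cells, 5000/well in 2% charcoal/dextran-stripped FBS medium, treated with compound titrations 18 h at 37 C. CCF4 beta-lactamase read by fluorescence after 2 h RT; normalised to 20 nM 17-beta-estradiol (100%) and DMSO (0%), Hill fit for EC50 and efficacy.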

Experiment [17] deals with Peroxisome proliferator-activated receptor gamma (Homo sapiens) (UniProt P37231). Put plainly: qHTS assay for small molecule agonists of peroxisome proliferator-activated receptor gamma signaling (AID 588536; active = well fitted curve in the direction sought with a large enough effect in the signal ratio, with a control signal flat, not every such curve was filed as active; the % refers to the signal ratio;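 note: 0% = DMSO basal wells and 100% = rosiglitazone at 2 µM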). An outline of the steps:
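HEK293 UAS-bla reporter line, 1% charcoal/dextran FBS; titration, 16 h, 37 C; CCF4 loading 2 h RT; fluorescence 460/530 nm. Normalized to rosiglitazone 2 uM = 100%, DMSO = 0%.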

Experiment [18] shares this target. Put plainly: qHTS assay for small molecule antagonists of peroxisome proliferator-activated receptor gamma signaling (AID 588537; active = well fitted inhibition curve with a large enough effect in the signal ratio, with a control signal flat, not every such curve was filed as active; the % refers to the signal ratio;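 note: reporter cells co-stimulated with 50 nM rosiglitazone agonist during compound treatment; % of control where 0% means no effect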). An outline of the steps:
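PPARγ-UAS-bla HEK293 cells (3000/well) in 1% charcoal/dextran-stripped FBS are treated with compound, then stimulated with 50 nM rosiglitazone for 16 h at 37 °C. Read-out is CCF4 β-lactamase fluorescence after 2 h at RT. IC50 comes from Hill fits normalised to rosiglitazone and DMSO.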

Voltage-gated inwardly rectifying potassium channel KCNH2 (Homo sapiens), sequence (Q12809 whole entry, looked up): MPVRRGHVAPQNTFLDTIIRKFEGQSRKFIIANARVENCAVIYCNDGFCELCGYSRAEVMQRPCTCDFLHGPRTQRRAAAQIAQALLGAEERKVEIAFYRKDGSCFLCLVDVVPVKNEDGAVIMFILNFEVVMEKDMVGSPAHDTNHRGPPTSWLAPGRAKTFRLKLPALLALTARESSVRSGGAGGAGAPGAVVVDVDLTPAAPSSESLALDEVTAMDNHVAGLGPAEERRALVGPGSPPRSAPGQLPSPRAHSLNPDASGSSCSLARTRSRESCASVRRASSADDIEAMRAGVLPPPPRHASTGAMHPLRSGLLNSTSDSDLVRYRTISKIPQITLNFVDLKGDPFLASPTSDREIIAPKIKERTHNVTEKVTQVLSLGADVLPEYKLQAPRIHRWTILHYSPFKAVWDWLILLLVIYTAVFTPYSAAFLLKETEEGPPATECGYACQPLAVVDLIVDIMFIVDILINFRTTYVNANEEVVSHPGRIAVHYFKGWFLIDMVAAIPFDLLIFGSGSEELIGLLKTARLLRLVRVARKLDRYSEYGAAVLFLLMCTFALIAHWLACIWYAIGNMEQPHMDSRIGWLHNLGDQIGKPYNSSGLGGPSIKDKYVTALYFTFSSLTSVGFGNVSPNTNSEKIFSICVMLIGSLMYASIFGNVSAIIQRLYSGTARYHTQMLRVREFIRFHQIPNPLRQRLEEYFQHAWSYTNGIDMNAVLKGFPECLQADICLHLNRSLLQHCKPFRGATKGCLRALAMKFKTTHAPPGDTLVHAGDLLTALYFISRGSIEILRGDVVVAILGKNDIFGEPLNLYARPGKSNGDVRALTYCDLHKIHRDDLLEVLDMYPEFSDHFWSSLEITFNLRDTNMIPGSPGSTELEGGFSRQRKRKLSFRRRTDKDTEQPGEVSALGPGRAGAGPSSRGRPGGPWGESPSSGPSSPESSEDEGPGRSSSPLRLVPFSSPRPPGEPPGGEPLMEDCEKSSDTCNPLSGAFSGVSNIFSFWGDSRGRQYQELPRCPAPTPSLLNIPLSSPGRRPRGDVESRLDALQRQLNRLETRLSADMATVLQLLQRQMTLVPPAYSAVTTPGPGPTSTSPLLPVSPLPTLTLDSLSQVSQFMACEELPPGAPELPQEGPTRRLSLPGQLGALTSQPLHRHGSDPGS
Estrogen receptor (Homo sapiens), sequence (P03372 whole entry, looked up): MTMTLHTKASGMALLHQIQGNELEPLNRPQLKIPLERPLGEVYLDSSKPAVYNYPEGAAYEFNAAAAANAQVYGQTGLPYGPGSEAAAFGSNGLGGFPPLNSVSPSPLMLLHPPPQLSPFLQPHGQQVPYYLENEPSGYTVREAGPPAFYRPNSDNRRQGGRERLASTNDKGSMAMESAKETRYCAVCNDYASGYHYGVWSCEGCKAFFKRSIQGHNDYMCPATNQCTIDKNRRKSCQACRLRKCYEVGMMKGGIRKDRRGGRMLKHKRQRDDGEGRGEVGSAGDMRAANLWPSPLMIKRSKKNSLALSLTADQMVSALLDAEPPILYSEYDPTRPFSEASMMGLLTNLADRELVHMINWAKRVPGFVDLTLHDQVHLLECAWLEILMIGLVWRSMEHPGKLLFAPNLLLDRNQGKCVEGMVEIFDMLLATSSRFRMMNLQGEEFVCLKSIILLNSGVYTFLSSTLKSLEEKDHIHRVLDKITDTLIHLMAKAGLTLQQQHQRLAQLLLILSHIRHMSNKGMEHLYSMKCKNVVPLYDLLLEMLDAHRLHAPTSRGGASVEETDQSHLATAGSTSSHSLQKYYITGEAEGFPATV
Luciferin 4-monooxygenase (Photinus pyralis), sequence (P08659 whole entry, looked up): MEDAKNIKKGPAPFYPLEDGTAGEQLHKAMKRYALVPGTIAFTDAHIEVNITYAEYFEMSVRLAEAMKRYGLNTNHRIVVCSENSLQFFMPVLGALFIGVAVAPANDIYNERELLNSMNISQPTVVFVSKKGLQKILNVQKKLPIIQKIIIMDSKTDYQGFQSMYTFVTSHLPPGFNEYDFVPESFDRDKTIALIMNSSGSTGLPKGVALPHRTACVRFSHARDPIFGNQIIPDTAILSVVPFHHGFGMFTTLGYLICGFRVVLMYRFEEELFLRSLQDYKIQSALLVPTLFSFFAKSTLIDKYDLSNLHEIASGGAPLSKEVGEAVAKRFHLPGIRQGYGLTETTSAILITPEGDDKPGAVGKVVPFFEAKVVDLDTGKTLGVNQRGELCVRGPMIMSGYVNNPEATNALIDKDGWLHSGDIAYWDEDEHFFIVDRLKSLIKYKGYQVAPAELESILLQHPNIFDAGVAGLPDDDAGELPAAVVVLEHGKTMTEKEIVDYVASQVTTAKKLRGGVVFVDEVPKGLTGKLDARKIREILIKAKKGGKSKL
DNA dC->dU-editing enzyme APOBEC-3G (Homo sapiens), sequence (Q9HC16 whole entry, looked up): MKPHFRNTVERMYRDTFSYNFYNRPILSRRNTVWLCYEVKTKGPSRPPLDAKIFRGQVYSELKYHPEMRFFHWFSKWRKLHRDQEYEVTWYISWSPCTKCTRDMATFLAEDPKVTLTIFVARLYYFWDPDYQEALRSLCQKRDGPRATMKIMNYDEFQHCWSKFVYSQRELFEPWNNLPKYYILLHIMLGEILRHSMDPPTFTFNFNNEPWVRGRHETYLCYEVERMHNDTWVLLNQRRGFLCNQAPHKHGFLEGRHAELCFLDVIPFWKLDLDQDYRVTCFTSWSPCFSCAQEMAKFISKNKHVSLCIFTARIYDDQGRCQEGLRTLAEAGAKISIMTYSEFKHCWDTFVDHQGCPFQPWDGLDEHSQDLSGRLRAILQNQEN
Bile acid receptor (Homo sapiens), sequence (Q96RI1 whole entry, looked up): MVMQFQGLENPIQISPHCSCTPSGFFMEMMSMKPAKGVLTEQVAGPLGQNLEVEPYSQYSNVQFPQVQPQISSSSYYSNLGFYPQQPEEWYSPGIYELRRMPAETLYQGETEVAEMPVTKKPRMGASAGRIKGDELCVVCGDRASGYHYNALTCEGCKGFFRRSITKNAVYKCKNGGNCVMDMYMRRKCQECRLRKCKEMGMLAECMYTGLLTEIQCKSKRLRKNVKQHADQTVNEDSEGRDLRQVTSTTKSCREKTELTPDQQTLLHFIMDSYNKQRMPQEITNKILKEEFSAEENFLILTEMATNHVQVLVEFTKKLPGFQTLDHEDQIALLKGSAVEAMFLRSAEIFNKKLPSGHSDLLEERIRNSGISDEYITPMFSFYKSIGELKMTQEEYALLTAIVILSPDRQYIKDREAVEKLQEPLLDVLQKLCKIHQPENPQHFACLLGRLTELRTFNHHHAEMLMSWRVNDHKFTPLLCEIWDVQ
Peroxisome proliferator-activated receptor delta (Homo sapiens), sequence (Q03181 whole entry, looked up): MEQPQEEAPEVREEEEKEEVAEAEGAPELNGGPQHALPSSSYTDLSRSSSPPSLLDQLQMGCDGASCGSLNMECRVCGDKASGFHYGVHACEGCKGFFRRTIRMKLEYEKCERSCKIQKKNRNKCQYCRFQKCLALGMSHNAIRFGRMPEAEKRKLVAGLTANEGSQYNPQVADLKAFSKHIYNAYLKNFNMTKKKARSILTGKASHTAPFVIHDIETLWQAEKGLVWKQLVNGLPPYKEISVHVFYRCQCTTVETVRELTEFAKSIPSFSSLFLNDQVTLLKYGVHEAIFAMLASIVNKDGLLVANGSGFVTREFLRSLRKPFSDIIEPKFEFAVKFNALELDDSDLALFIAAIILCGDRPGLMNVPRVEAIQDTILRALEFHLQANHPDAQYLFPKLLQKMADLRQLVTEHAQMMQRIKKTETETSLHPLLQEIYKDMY

On to `CC(C)C(=O)c1c(C(C)C)nn2ccccc12`, for which the call in [1] was inactive. Besides, the Potency result in [2] and in [3] was “inactive” each time.
`CCOC(=O)c1ccc(O)cc1`: the outcome in experiment [4], in [5], in experiment [6], in experiment [8], in [9] and in experiment [11] was inactive. In addition, the max response was -12.7% in experiment [7], 3.41% in experiment [10] and -7.61% in experiment [12]. In addition, the activity change % (negative = inhibition) in experiment [13] is -5.55% (inactive). Also, the Potency result in [2], in experiment [3] and in [14] was “inactive” throughout.
`CCCCCCCCCCCCCCCC(=O)NCCO`: the molecule was classed as inactive in experiment [1]. Moreover, the Potency result in experiment [2], in [3] and in experiment [14] was “inactive” throughout.
On to `COC(=O)C1=C(C)NC(C)=C(C(=O)OC)C1c1ccccc1[N+](=O)[O-]`, for which the molecule was called inactive in experiment [1], in experiment [4], in [9] and in experiment [11]. The activation in [15] is -7.74% (inactive). Also, the max response in [12] worked out at 8.81%. The activity change % (negative = inhibition) in [13] is -6% (inactive). Besides, the Potency result in experiment [3] and in experiment [14] was “inactive” throughout.
With `Nc1cc(=O)[nH]c(N)n1`, the outcome in experiment [1] was inactive. The Potency result in [2] and in experiment [3] was “inactive” throughout.
For the molecule `CCCCC(CC)COC(=O)c1ccccc1O` (centres undefined), the molecule was classed as inactive in experiment [4], in experiment [16], in experiment [6], in [8], in experiment [17] and in [18]. Besides, the call in [9] and in experiment [11] was inactive. For the same molecule, in experiment [15], the activation is -10.3% (inactive). The results for the max response in experiment [7], in experiment [10] and in experiment [12] were -34.6%, -12.2% and -3.04%, respectively. Besides, in [13], the activity change % (negative = inhibition) was 12.6% (inactive). In addition, the Potency entry in experiment [2], in [3] and in [14] was “inactive” in each case.
With `Nc1ncnc2c1ncn2[C@@H]1O[C@H](CO)[C@@H](O)[C@H]1O`, the call in experiment [1] was inactive. In addition, the Potency entry in [3] and in experiment [14] was “inactive” throughout.
Consider `CC(C)NC[C@H](O)c1ccc(O)c(O)c1`, for which, in experiment [1], the call was inactive. Moreover, the Potency entry in experiment [2] is “inactive”.
With `CN(C)CCC=C1c2ccccc2CCc2ccccc21`, the molecule was classed as inactive in experiment [16], in experiment [8], in experiment [9] and in experiment [11]. In addition, the max response in experiment [7] is 10%; in experiment [10] it was 20%. Besides, the Potency result in experiment [3] is “inactive”.
Regarding `OC[C@H]1O[C@@H](O[C@@H]2[C@@H](CO)O[C@](O)(CO)[C@H]2O)[C@H](O)[C@@H](O)[C@H]1O`, the call in experiment [1] was inactive. Moreover, the Potency result in experiment [2] was “inactive”.
Take `CC1=C(CC(=O)O)c2cc(F)ccc2/C1=C\c1ccc(S(C)=O)cc1` (centres undefined): the outcome in experiment [1] was inactive. The Potency entry in experiment [2], in experiment [3] and in [14] was “inactive” in each case.
As for `COc1ccccc1O`, the call in experiment [4], in [16], in experiment [5], in [6], in experiment [8] and in experiment [17] was inactive. Further, the outcome in experiment [18], in experiment [9] and in experiment [11] was inactive. For the same molecule, the activation in [15] was 0.59% (inactive) and 4.92% (inactive) and -0.396% (inactive). The max response is -6.63% and -4.79% in [7]; -7.45% and -9.73% and 7.42% in [10]; -10.5% and -8.87% and -4.21% in experiment [12]. For the same molecule, the activity change % (negative = inhibition) in experiment [13] was 8.27% (inactive) and 8.42% (inactive) and 1.01% (inactive). Further, the Potency result in experiment [2], in [3] and in experiment [14] was “inactive” each time.
Consider `CC1=C(/C=C/C(C)=C/C=C/C(C)=C/C(=O)O)C(C)(C)CCC1`, for which the molecule was classed as inactive in experiment [1], in experiment [6], in experiment [8], in experiment [18], in experiment [9] and in [11]. Further, in experiment [15], the activation is 3.3% (inactive) and -6.04% (inactive). For the same molecule, the max response in [7] is 53.7% and 67%. Moreover, the activity change % (negative = inhibition) in experiment [13] is 3.37% (inactive). In addition, the Potency in experiment [3] is 32.2 µM (active). Also, the Potency result in [14] was “inactive”.
